# Source: PubChem BioAssay AID588342 (National Center for Advancing Translational Sciences (NCATS), 2011)
# Among all 360,000 compounds or so, about 25,000 (6.9%) were called active. Another 9% or so got no clear call; they are omitted. Many of the other results were omitted from the sample, so actives are more common in it than they were. Unmarked numbers belong to inactive results. Calls come from the whole dose curve; as a rule, active = well fitted inhibition curve with a large enough effect; inconclusive = small, poorly fitted or top-dose-only effect; inactive = flat fitted curve, though single readings scatter.
# Molecular target: Luciferin 4-monooxygenase (Photinus pyralis) (UniProt P08659)
# Sequence (P08659 whole entry, looked up): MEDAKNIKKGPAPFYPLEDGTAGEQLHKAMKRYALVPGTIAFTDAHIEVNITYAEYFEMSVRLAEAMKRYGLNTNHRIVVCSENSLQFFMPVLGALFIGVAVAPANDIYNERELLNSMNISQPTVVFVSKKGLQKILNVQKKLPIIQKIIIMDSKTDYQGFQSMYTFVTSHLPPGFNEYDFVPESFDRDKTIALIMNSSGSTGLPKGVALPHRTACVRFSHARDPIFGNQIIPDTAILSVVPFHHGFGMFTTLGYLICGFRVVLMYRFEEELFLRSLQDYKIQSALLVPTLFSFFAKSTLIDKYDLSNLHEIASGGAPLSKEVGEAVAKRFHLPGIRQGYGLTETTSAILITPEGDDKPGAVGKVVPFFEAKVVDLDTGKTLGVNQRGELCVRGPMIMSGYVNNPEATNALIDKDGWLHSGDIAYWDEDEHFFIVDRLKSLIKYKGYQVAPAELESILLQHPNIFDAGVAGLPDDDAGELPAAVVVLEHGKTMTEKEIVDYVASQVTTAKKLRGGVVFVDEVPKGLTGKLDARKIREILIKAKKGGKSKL
# Assay: qHTS profiling assay for firefly luciferase inhibitor/activator using purifed enzyme and Km concentrations of substrates (counterscreen for miR-21 project); note: nearly all actives have a fitted effect of over 55% in size;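 for activity change, negative = inhibition: plate controls were vehicle for no effect and reference inhibitor for full effect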
# Conditions: purified FLuc, luminescence inhibition; series mostly up to 57.5 µM; activity change, negative = inhibition: at the top concentration
# Procedure, shortened: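 Biochemical qHTS of compounds, final roughly 60 µM downward over six points, against 10 nM purified firefly luciferase using Km concentrations of substrates (10 uM D-luciferin, 10 uM ATP) in Tris acetate pH 7.5 buffer; luminescence output.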
# Potency is the fitted concentration of half-maximal effect.
Structure (SMILES),"activity change, negative = inhibition [%]",Potency
CCN(CC)C(=O)CSc1nc2cc3c(cc2c(=O)n1CCCC(=O)NCc1ccc2c(c1)OCO2)OCO3,-12.4,–
COc1ccc(C(=O)NCc2ccc(Cl)cc2)cc1S(=O)(=O)N1CCCC1,-5.91,–
Cc1cc(Cl)c2oc(C(=O)NC(C)c3ccncn3)c(C)c2c1 (configuration not stated),2.44,–
O=C(CCN1C(=O)c2ccncc2C1=O)Nc1ccc2c(c1)OCCO2,0.0538,–
CCOC(=O)c1ccc(Nc2cc(C)nc3nc(C)nn23)cc1,4.41,–
CSc1ccc(C#N)cc1NC(=O)c1cccc(Cl)c1,-1.26,–
CCCCn1c(N)c(N(CCOC)C(=O)c2cccc(S(=O)(=O)N(C)c3ccccc3)c2)c(=O)[nH]c1=O,-6.07,–
CC(C)CNC(=O)COC(=O)/C=C/c1ccccc1[N+](=O)[O-],-0.249,–
COc1cc(OC)c(C(=O)NC2CCCCCC2)cc1OC,-18.4,–
CCCCOc1ccc(-c2ncc(C(=O)OCC)c(N)n2)cc1,–,2.69 µM (active)
COc1cc2nc(Cl)nc(NCCO)c2cc1OC,-2.87,–
O=C(CN1CCN(c2ccccn2)CC1)N1CCc2ccccc21,5.78,–
Cc1cccc(-c2noc(CCC(=O)NC3CCCC3)n2)c1,-9.98,–
O=C(OCc1cc(=O)n2ccsc2n1)C1(c2ccc(Cl)cc2)CC1,2.5,–
Cc1ccc2nc(C)cc(N/N=C/c3ccc(F)cc3)c2c1,-1.41,–
O=C(CCCN=C1NS(=O)(=O)c2ccccc21)OCC(=O)c1ccc(F)c(F)c1,0.261,–
COC(=O)c1cnc(Nc2cc(C)ccc2OC)c2ccccc12,-11.7,–
N#C/C(=C\c1ccccc1F)c1nc2ccccc2c(=O)[nH]1,7.06,–
CC(C)C12CN3CC(C(C)C)(CN(C1)C3c1ccc(OCc3ccccc3)cc1)C2=O (configuration not stated),-0.194,–
COc1ccc(C2C(=O)N(C3CCCCCC3)CC(=O)N2CCc2ccc(Cl)cc2)cc1OC (configuration not stated),1.16,–
O=C(N/N=C/c1ccc(OC(=O)c2ccccc2Cl)cc1)c1ccc(O)cc1,-2.37,–
COc1cc(Nc2nc3ccc(Cl)cc3n3cnnc23)cc(OC)c1OC,-3.86,–
COc1cccc(CNC(=O)COc2cc(O)c3c(c2)OC(C)(C)CC3=O)c1,-10.3,–
CCOC(=O)N1CCN(C(=O)C(=O)Nc2sc3c(c2C#N)CC(C)(C)OC3)CC1,–,16.9 µM (active)
Cc1occc1-c1nnc(SCC(=O)NC2CCCCC2)o1,0.886,–
CCOC(=O)c1c(CNCc2ccccc2F)c2sc(C)cc2n1C,-1.74,–

Structure (SMILES),"activity change, negative = inhibition [%]",Potency
COc1ccc(C(=O)OCC(=O)Nc2ccc3[nH]c(=O)[nH]c3c2)c(OC)c1OC,0.847,–
COc1ccccc1OCC(=O)Nc1nnc2n1CCS2,-1.03,–
O=C1C=C(c2ccnc3cc(Cl)ccc23)C[C@@H](c2ccc3c(c2)OCO3)C1,2.17,–
COc1ccc(CCNC(=O)CCCCn2c(=O)c3ccccc3n(Cc3ccccc3)c2=O)cc1OC,1.96,–
O=C(O)/C=C\C(=O)Nc1ccc(OCc2ccccc2)cc1,–,19 µM (active)
O=C(CSc1oc(-c2ccco2)nc1S(=O)(=O)c1ccc(Cl)cc1)c1ccccc1,1.52,–
CCOC(=O)C1CCN(c2ncnc3c2c(-c2ccccc2)cn3-c2ccc(C)cc2)CC1,-7.38,–
CCNc1nc(-c2cc3ccccc3o2)cs1,–,0.601 µM (active)
C/C(=N\NS(=O)(=O)c1ccc(Br)cc1)c1cccs1,-1.87,–
COc1ccc(C(=O)Nc2ccc(CN3CCOCC3)cc2)cc1,–,12 µM (active)
COc1ccc(CNC(=O)CSc2nc3ccccc3nc2Cc2ccccc2)cc1,-6.86,–
COc1cc(/C=C2/C(=O)ON=C2C)ccc1OCc1ccccc1F,–,6.75 µM (active)
Cc1ccc(CCNC(=O)c2ccc3c(c2)nc2n3CCC(C)C2)cc1 (configuration not stated),-11.4,–
Cc1ccccc1OCc1ccc(-c2nc(C#N)c(N3CCCCC3)o2)o1,3.38,–
CCN(CC)CCNc1ncnc2c1cnn2-c1cc(Cl)ccc1C,-3.56,–
O=C(CN1C(=O)CSc2ncccc21)N1CCOCC1,-0.277,–
O=C(NCc1ccco1)C(=O)c1cn(CC(=O)N2CCCCCC2)c2ccccc12,-6.85,–
Cn1c(-c2ccc(F)cc2)cc2onc(-c3ccccc3Cl)c2c1=O,–,2.13 µM (active)
O=C(Nc1ccccc1-c1nc2ccccc2[nH]c1=O)c1cccs1,-3.19,–
CCOc1ccc(CCNC(=O)CN(c2ccc(C)cc2)S(=O)(=O)N(C)C)cc1OCC,4.44,–
Nc1nc(SCC(=O)NCCN2CCOCC2)nc2sc3c(c12)CCC3,-15.9,–
Cc1ccc(-n2ncc3c(=O)n(Cc4cccc(C(F)(F)F)c4)cnc32)cc1C,-6.53,–
Cc1cc(C)cc(NC(=O)NC2CCN(CC(=O)Nc3cccc(Cl)c3C)CC2)c1,-0.135,–
Cc1cccc(OCCC(=O)Nc2ccccc2C(N)=O)c1,-0.608,–
O=C(CSc1nc(-c2ccccc2)cs1)Nc1cccc([N+](=O)[O-])c1,–,10.7 µM (active)
CCCCNC(=O)c1ccc2c(c1)NC(=O)C(C(C)C)N2 (configuration not stated),-6.51,–
